aSyn 5UTR act = Activators via SNCA 5'UTR binding, MLPCN | alpha-synuclein 5'UTR reporter, activators screen | activity score, % (tested at 7.5 µM), hits read low | 7.1% of 300,000 active | AID 1814; in the data active means activity score below about -60%
* marks the source's active call; other numbers are inactive results. These entries were drawn from the full list.

SMILES	aSyn 5UTR act
CN(c1cccc(NC(=O)Nc2cccc(Cl)c2)c1)S(C)(=O)=O	-92*
CCN(CC)c1ccc(/C=C2\SC(N)=NC2=O)cc1	-114*
Cc1ccc(-c2ccc(/C=N/O)o2)cc1[N+](=O)[O-]	-66*
CN(C)CCNC(=O)C(=O)Nc1ccc2c(c1)N(S(=O)(=O)c1cccs1)CCC2	-63*
Cc1cc(-c2nc3ncccc3o2)ccc1NC(=S)NC(=O)c1ccco1	-67*
Cc1cc(NC(=O)/C=C/c2ccc(Br)cc2)no1	-74*
C/C(=N/NC(=O)c1cccs1)c1ccc(N2CCOCC2)cc1	-66*
Nc1ccccc1-c1nnc(-c2ccccc2N)n1N	-113*
c1ccc(C[n+]2csc3ccccc32)cc1	-71*
Cc1ccccc1Cn1nnc(-c2cccc(C(=O)O)c2)n1	-79*
O=C(Nc1ccc([N+](=O)[O-])cc1)c1ccccc1F	-154*
CCCCOc1ccc(Br)cc1/C(C)=N/NC1=NCCN1	121
Cc1cccnc1NC(=O)Nc1ccc(Cl)cc1	-84*
COCC(=O)n1nc(-c2ccccc2)nc1NCc1ccc(N(C)C)cc1	-83*
CCC1CCCCN1C(=O)CCCOc1ccccc1 (stereo not drawn)	-113*
O=C(Nc1ccccn1)C(=O)Nc1ccccn1	-95*
CC(C)(C)c1ccc(/C=C(\c2nc3ccccc3[nH]2)S(=O)(=O)c2ccccc2)cc1	-78*
C=CCC1(CC=C)CCCN1C(=O)C1CCC(=O)N(CCc2ccc(OC)cc2)C1 (stereo not drawn)	-210*
COc1ccc(C(C(=O)NC2CCCCC2)N(C(=O)CCl)c2cccc(Cl)c2)cc1 (stereo not drawn)	-74*
O=C(N/N=C/c1ccc(-c2ccccc2[N+](=O)[O-])o1)[C@H]1C[C@@H]1c1ccccc1	-79*
CCCCN(CC)CCNC(=O)c1cc2c(=O)n(CC)c3ccccc3c2s1	-274*
COc1ccc(-c2csc(Nc3cccnc3)n2)cc1	-180*
Cc1ccc(Sc2cnc3ccccc3n2)cc1	-176*
Cc1ccc(NC(=O)C2CC2c2ccccc2)c([N+](=O)[O-])c1 (stereo not drawn)	-88*
CCCCCn1nc(C)c(/C=N/NC(=O)c2ccoc2C)c1C	-171*
SMILES	aSyn 5UTR act
Cc1cccc(NCCC(=O)c2ccc(Br)cc2)c1	-94*
COc1ccc2[nH]c3c(=O)n(CCc4ccccc4)cnc3c2c1	-76*
CC(C)CCNC(=O)C(=O)Nc1ccccc1	-155*
Oc1c(C=Nc2ccccc2)sc2ccccc12	-65*
CCOC(=O)C(=CNc1ccc2c(c1)CCN2C(C)=O)C(=O)OCC	-78*
O=C(Oc1ccc(/C=N/NC(=O)c2ccccn2)cc1)c1cccc(F)c1	-116*
O=c1sc2ccccc2n1CCCOc1ccccc1	-137*
Cc1ccc2nc(-c3ccccc3)cn2c1	120
COc1cccc(-c2nc(CS(=O)(=O)c3ccccc3)no2)c1	-126*
O=[N+]([O-])c1ccc(C2=NN(c3ccccc3)C(c3ccco3)C2)cc1 (stereo not drawn)	-75*
Cn1c(SCc2c(F)cccc2Cl)nnc1-c1cccs1	-83*
Cc1cc(C)n(CC(=O)NC2CCCc3c2cnn3-c2ccc(C)c(C)c2)n1 (stereo not drawn)	-84*
CC(C)C(=O)NNc1nc2ccccc2s1	-73*
Cc1nc2ccc(NC(=O)Cc3ccccc3F)cc2s1	-175*
O=C(Nc1ccc(S(=O)(=O)NC2=NCCCCC2)cc1)c1ccc([N+](=O)[O-])s1	-66*
CN(C)c1ccc(NC(=O)c2sc(SCC(=O)Nc3nccs3)nc2N)cc1	-156*
O=C(N/N=C/c1ccc(OCc2ccccc2)cc1)c1cccs1	-116*
CSc1nc2ncc(-c3ccsc3)c(N)n2n1	-62*
CCc1cc2c(=O)c(-c3nc4ccccc4n3C)c(COCC(=O)O)oc2cc1O	-81*
O=S(=O)(Cc1cc(-c2ccccc2)no1)c1ccccc1	-77*
CCCc1cc(C(=O)Nc2cc(Cl)ccc2O)no1	-162*
c1ccc(CSc2ccc(-c3ccc4c(c3)OCO4)nn2)cc1	-150*
Cc1ccc(C(=O)Nc2cccc(C(F)(F)F)c2)cc1NC(=O)c1ccno1	95
O=c1c2c3c(sc2nc(NCCO)n1Cc1ccco1)CCCCC3	-118*
CCOC(=O)c1ccc(NC(=O)CSc2nc(SC)ns2)cc1	-107*
SMILES	aSyn 5UTR act
Cc1c(CC(=O)N[C@H](C(=O)O)C(C)C)c(=O)oc2cc3c(cc12)CCC(C)(C)O3	-110*
CN(C)C(=O)N1CCCC(C(=O)NCCc2ccccc2)C1 (stereo not drawn)	-91*
Clc1ccc(-c2nnc(N3CCOCC3)o2)cc1	-71*
O=C(/C=C/c1ccc(Br)cc1)NC(=O)c1ccccc1O	-162*
Nn1c(SCC(=O)NC(=O)Nc2ccc3c(c2)OCCO3)nnc1C1CC1	-96*
Cc1ccc(C(=O)O/N=C(\N)c2ccc(Br)cc2)cc1C	-136*
COc1ccccc1NC(CC(=O)c1ccccc1)C(=O)OCC(=O)c1ccc(C)c(C)c1 (stereo not drawn)	-127*
COc1ccc(C(=O)NCCOc2ccccc2Cl)c(OC)c1OC	-154*
CCN(c1ccccc1)S(=O)(=O)c1ccc(C(=O)Nc2ccccn2)cc1	-76*
O=C(c1ccccc1-c1nc(-c2ccc(Cl)cc2)no1)N1CCCC1	-251*
COc1cccc(NC(=S)NC(=O)/C=C/c2ccco2)c1	-114*
O=C(CCS(=O)(=O)c1ccccc1)Nc1ccc(-c2nc3ccccc3s2)c(O)c1	-93*
COc1ccc2nc(C)cc(SCC(=O)N/N=C/c3cccc4ccccc34)c2c1	47
CC(=O)N1CCc2cc(S(=O)(=O)NCCC(=O)Nc3ccc4c(c3)OCCO4)ccc21	-176*
Clc1ccc(Cl)c(OCc2cc(-c3ccccc3Cl)on2)c1	-155*
CC(C)(C)n1cnc2cc(NC(=O)c3cccs3)ccc21	-134*
NNC(=O)c1ccc(COc2ccc3c(c2)CCC3)o1	-74*
COc1ccc(Nc2oc(-c3ccc(F)cc3)nc2C#N)cc1	-233*
COc1cccc(/C=C2\Oc3ccc(O)cc3C2=O)c1O	83
Cc1cc(C)n(-c2nc(Nc3ccccc3C(F)(F)F)nc(-n3nc(C)cc3C)n2)n1	62
COc1ccc(Cl)cc1C(=O)Nc1cccnc1Cl	-78*
COc1ccccc1N1CCN(/N=C/c2ccc(Cl)c([N+](=O)[O-])c2)CC1	-128*
CC(=O)Cn1ncc(N2CCCCC2)c(Cl)c1=O	-80*
COc1ccc(-c2nc3c4ccccc4[nH]c(=O)n3n2)cc1	-82*
Cc1c(NC(=O)Nc2cccs2)cccc1[N+](=O)[O-]	-71*
SMILES	aSyn 5UTR act
COc1ccc(C(=O)COC(=O)c2ccn(C)n2)cc1	-83*
Cc1ccc(NC(=O)c2sc3nc(C)cc(C)c3c2N)cc1	-75*
Cn1cc(C(=O)C(=O)NC2CCCCC2)c2ccccc21	-68*
CCc1ccc(OCC(=O)NC2CCCCC2)c(Br)c1	-120*
Cc1ccc2oc(-c3cccc(NC(=O)c4ccccn4)c3)nc2c1	-96*
COCC1CCN(C(=O)c2cc(COc3ccccc3SC)on2)C1 (stereo not drawn)	-79*
N#Cc1c(N2CCCC2)nsc1-c1ccccc1	-180*
Cc1csc(Nc2nc(N)c(C(=O)Nc3ccccc3)o2)n1	-131*
Cc1csc(NC(=S)NC(=O)c2ccccc2)n1	-179*
CCc1ccc(NC(=O)CCC(=O)Nc2nnc(C(F)(F)F)s2)cc1	-73*
O=C(Nc1cccc(NC(=O)c2ccc(-c3ccc(Br)cc3)o2)c1)c1ccco1	-95*
CCOC(=O)N/N=C\c1ccccc1OC/C=C/c1ccccc1	-95*
C=CCOc1c(CNc2cccc(C(=O)O)c2)cccc1OC	-78*
